This passage reports composite z-score results from PubChem BioAssay.

Test system in the first experiment: not listed separately
Kind of experiment: probe aNOTCH2 binding on compound microarray – biochemical, small-molecule microarray, 635/667 nm fluorescence, primary screen (AID 1121).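 Further: score merges feature fluorescence read at 667 nm with its signal to noise.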 Particulars: higher = more signal.
`COCCOC(=O)N1C(=O)[C@@]2(c3cc(C#Cc4ccc(OC)cc4)ccc31)[C@H](c1ccc(O)cc1)N1[C@H](c3ccccc3)[C@H](c3ccccc3)OC(=O)[C@H]1[C@@H]2C(=O)NC[C@H](O)c1ccccc1` returned a composite z-score of -0.0878.

The compound `O=C(C1N=C(c2ccc(OCCCO)cc2)N(c2ccccc2)O1)N1CCOCC1` (centres undefined) registered a composite z-score of -0.0843.

Turning to `O=C1O[C@@H](c2ccccc2)[C@@H](c2ccccc2)N2[C@@H](c3ccc(OCCO)cc3)[C@]3(C(=O)Nc4ccccc43)[C@@H](C(=O)NC[C@H](O)c3ccccc3)[C@H]12`, the composite z-score is -0.0649.

Compound `O=C(O)[C@@]1(CCS(=O)(=O)c2ccccc2)COC(c2ccc(OCCCO)cc2)=N1` showed a composite z-score of -0.108.

On to `O=C1O[C@H](c2ccccc2)[C@H](c2ccccc2)N2[C@H]1[C@@H](C(=O)O)[C@]1(C(=O)Nc3ccc(C#CCCO)cc31)[C@H]2c1ccc(O)cc1`, for which the composite z-score was -0.0467.

As for `O=C1C2C=CC(C(O)C(c3ccccc3)c3ccccc3)N(n3cnnc3)C2C(=O)N1Cc1ccccc1` (centres undefined), the composite z-score was -0.0294.

`CCOC(=O)C[C@H]1[C@H](OC(=O)c2ccc(C(=O)c3ccccc3)cc2)[C@@H](NC(=O)c2ccc(-c3ccccc3)cc2)c2cc(OCCCO)ccc2N1C(=O)c1ccccc1` registered a composite z-score of -0.11.

With `CN1C(=O)[C@]2(Cc3ccccc3)N=C(c3ccc(OCCCO)cc3)O[C@@H]2c2ccccc21`, the composite z-score was -0.0734.

As to `CC(CO)N1C(=O)[C@@H]2C3C(=O)OCCC/C=C\[C@H]3OC23C=CCN(c2ccc4ccccc4c2)C(=O)[C@@H]13` (some centres undefined), the composite z-score was -0.115.

In the case of `Cc1ccc(S[C@]2(C(=O)NC3CC3)CC(=O)N(C3Cc4ccccc4C3)[C@@H]2c2ccc(CO)cc2)cc1`, the composite z-score was found to be 0.016.

Regarding `COCCOC(=O)N1C(=O)[C@@]2(c3cc(C#CC4=CCCCC4)ccc31)[C@H](C(=O)Nc1nc3ccccc3s1)[C@H]1C(=O)O[C@H](c3ccccc3)[C@H](c3ccccc3)N1[C@@H]2c1ccc(OCCO)cc1`, the composite z-score is -0.148.

`CC(C)C[C@@H]1NC(=O)[C@H]2C[C@@H](C(=O)NCCCCCCN)[C@@H](c3ccc(O)cc3)N2C1=O` had a composite z-score of 0.171.

For the compound `C=CCN(Cc1ccccc1)C(=O)C(c1cccs1)N(CCOCCO)C(=O)/C=C\C(=O)O` (centres undefined), the composite z-score is -0.165.

With `O=C1OCCC/C=C\[C@H]2OC34C=CCN(CCN5CCOCC5)C(=O)[C@H]3N(CCCO)C(=O)[C@@H]4C12` (some centres undefined), the composite z-score was -0.178.

The compound `[N-]=[N+]=NCc1ccccc1C[C@]1(C(=O)N2CCOCC2)N=C(c2ccc(OCCCO)cc2)O[C@H]1c1ccccc1N=[N+]=[N-]` gave a composite z-score of -0.0301.

`C=CCNC(=O)[C@H]1[C@@H]2C(=O)O[C@@H](c3ccccc3)[C@@H](c3ccccc3)N2[C@@H](c2ccccc2OCCO)[C@]12C(=O)Nc1ccc(C#CC3=CCCCC3)cc12`: the composite z-score is -0.148.

With `C=CCN1C(=O)[C@@]2(O[C@@H](CCO)[C@H]([Si](C)(C)c3ccc(OC)cc3)[C@H]2C)c2cc(NC(=O)c3ccc(OC)cc3)ccc21`, the composite z-score was -0.0836.

`C=CCNC(=O)[C@H]1[C@@H]2C(=O)O[C@@H](c3ccccc3)[C@@H](c3ccccc3)N2[C@@H](c2ccc(OCCO)cc2)[C@]12C(=O)N(C(=O)OCCOC)c1ccccc12` yielded a composite z-score of -0.0964.

In the case of `O=C1OCCC/C=C\[C@H]2OC34C=CCN(Cn5nnc6ccccc65)C(=O)[C@H]3N(CCCCCCO)C(=O)[C@@H]4C12` (some centres undefined), the composite z-score was -0.101.

`COCCCNC(=O)C1N=C(c2ccc(OCCCO)cc2)N(c2ccccc2)O1` (centres undefined) registered a composite z-score of -0.112.

In turn, `COc1ccc(CCNC(=O)[C@@H]2c3ccccc3C(=O)N(C3Cc4ccccc4C3)[C@H]2c2ccc(CO)cc2)cc1` yielded a composite z-score of -0.0907.

`COC(=O)[C@@]1(Cc2ccc(OC)cc2)[C@H]2c3cc(C(=O)N4CCCC4)n(Cc4ccc(OC)c(OC)c4)c3C[C@H]2CN1C(=O)c1ccccc1` came in with a composite z-score of 0.852.

As to `COc1ccc([Si](C)(C)[C@H]2[C@H](CCO)O[C@@]3(C(=O)N(C)c4c(Br)cc(C)cc43)[C@@H]2C)cc1`, the composite z-score was -0.0793.

As to `CCOC(=O)[C@H]1C/C=C/C[C@H](C(=O)OCC)C(=O)O[C@H]2[C@@H](OC)O[C@H](CO)[C@@H](OC(=O)Nc3cccc(F)c3)[C@@H]2OC1=O`, the composite z-score turned out to be 0.0593.

Another experiment has as its target Carbonic anhydrase 2 (Homo sapiens) (UniProt P00918). Nature of the experiment: compounds binding carbonic anhydrase 2 – biochemical, small-molecule microarray, Alexa647-labelled CAII, profiling panel (AID 1122). Particulars: CAII-A647 binding fluorescence, higher = more signal.
`CCCN1C(=O)[C@]2(CCS(=O)(=O)c3ccccc3)N=C(c3ccc(OCCCO)cc3)O[C@@H]2c2ccccc21` showed a composite z-score of 0.276.

`CC(C)(C)C(=O)N[C@@H](c1ccc(Cl)cc1)[C@]1(C)C[C@H]1C1CCCCC1` returned a composite z-score of 0.505.

`COc1cc(CO)cc(I)c1O[C@H]1C=C(C(=O)NCCO)C[C@@H](N(CCN2CCOCC2)C(=O)C2CCOC2)[C@@H]1O` (some centres undefined) gave a composite z-score of 0.0321.

Take `C[C@]1(C(=O)NC2CC2)c2ccccc2C(=O)N(Cc2cc(C(F)(F)F)cc(C(F)(F)F)c2)[C@H]1c1ccc(CO)cc1`: the composite z-score was found to be 0.412.

For `COCCOC(=O)N1C(=O)[C@@]2(c3ccccc31)[C@H](c1ccccc1OCCO)N1[C@H](c3ccccc3)[C@H](c3ccccc3)OC(=O)[C@H]1[C@@H]2C(=O)Nc1nc2ccccc2s1`, the composite z-score came out at 0.481.

The compound `CC(=O)NCCCC[C@@H]1NC(=O)[C@@H]2C[C@H](C(=O)NCCCCCCNC(=O)CS)[C@H](c3cccc(OCCO)c3)N2C1=O` displayed a composite z-score of 0.561.

`CCCCC(=C=CC[C@@H](O)c1ccccc1OCCO)CCO` displayed a composite z-score of 0.726.

For `C=C(COC)/C(=C/C[C@H](OC(=O)c1ccncc1)c1ccc(OCCO)cc1)c1cnc2ccccc2c1`, the composite z-score worked out at 0.86.

Take `COC(=O)[C@@]1(Cc2ccc(F)cc2)[C@@H]2[C@@H](CC(=O)[C@H]2CC(=O)C(=O)N(C)C)CN1C(=O)c1ccccc1`: the composite z-score stood at 0.73.

`NCCCCCNC(=O)[C@@H]1C[C@@H]2C(=O)N[C@@H](Cc3ccccc3)C(=O)N2[C@@H]1c1cccc(OCCO)c1` gave a composite z-score of 0.698.

In turn, `Cc1ccc(C(C)CC(O)C2C=CC3C(=O)N(C)C(=O)C3N2NC(=O)OC(C)(C)C)o1` (centres undefined) registered a composite z-score of 0.642.

`COCCOC(=O)N1C(=O)[C@@]2(c3cc(C#Cc4ccc(OC)cc4)ccc31)[C@H](c1ccc(O)cc1)N1[C@H](c3ccccc3)[C@H](c3ccccc3)OC(=O)[C@H]1[C@@H]2C(=O)NC[C@H](O)c1ccccc1` showed a composite z-score of 0.317.

Consider `O=C(C1N=C(c2ccc(OCCCO)cc2)N(c2ccccc2)O1)N1CCOCC1` (centres undefined), for which the composite z-score came out at 0.557.

The compound `O=C1O[C@@H](c2ccccc2)[C@@H](c2ccccc2)N2[C@@H](c3ccc(OCCO)cc3)[C@]3(C(=O)Nc4ccccc43)[C@@H](C(=O)NC[C@H](O)c3ccccc3)[C@H]12` came in with a composite z-score of 0.549.

`O=C(O)[C@@]1(CCS(=O)(=O)c2ccccc2)COC(c2ccc(OCCCO)cc2)=N1` registered a composite z-score of 0.815.

`O=C1O[C@H](c2ccccc2)[C@H](c2ccccc2)N2[C@H]1[C@@H](C(=O)O)[C@]1(C(=O)Nc3ccc(C#CCCO)cc31)[C@H]2c1ccc(O)cc1`: the composite z-score was 0.501.

Consider `O=C1C2C=CC(C(O)C(c3ccccc3)c3ccccc3)N(n3cnnc3)C2C(=O)N1Cc1ccccc1` (centres undefined), for which the composite z-score came to 0.635.

As to `CCOC(=O)C[C@H]1[C@H](OC(=O)c2ccc(C(=O)c3ccccc3)cc2)[C@@H](NC(=O)c2ccc(-c3ccccc3)cc2)c2cc(OCCCO)ccc2N1C(=O)c1ccccc1`, the composite z-score was found to be 0.0733.

Compound `CN1C(=O)[C@]2(Cc3ccccc3)N=C(c3ccc(OCCCO)cc3)O[C@@H]2c2ccccc21` registered a composite z-score of 0.635.

In turn, `CC(CO)N1C(=O)[C@@H]2C3C(=O)OCCC/C=C\[C@H]3OC23C=CCN(c2ccc4ccccc4c2)C(=O)[C@@H]13` (some centres undefined) registered a composite z-score of 0.0684.

On to `Cc1ccc(S[C@]2(C(=O)NC3CC3)CC(=O)N(C3Cc4ccccc4C3)[C@@H]2c2ccc(CO)cc2)cc1`, for which the composite z-score stood at 0.628.

`COCCOC(=O)N1C(=O)[C@@]2(c3cc(C#CC4=CCCCC4)ccc31)[C@H](C(=O)Nc1nc3ccccc3s1)[C@H]1C(=O)O[C@H](c3ccccc3)[C@H](c3ccccc3)N1[C@@H]2c1ccc(OCCO)cc1` came in with a composite z-score of 0.0924.

Compound `CC(C)C[C@@H]1NC(=O)[C@H]2C[C@@H](C(=O)NCCCCCCN)[C@@H](c3ccc(O)cc3)N2C1=O` yielded a composite z-score of 0.728.

In the case of `C=CCN(Cc1ccccc1)C(=O)C(c1cccs1)N(CCOCCO)C(=O)/C=C\C(=O)O` (centres undefined), the composite z-score was found to be 0.39.

`O=C1OCCC/C=C\[C@H]2OC34C=CCN(CCN5CCOCC5)C(=O)[C@H]3N(CCCO)C(=O)[C@@H]4C12` (some centres undefined) yielded a composite z-score of 0.888.

`[N-]=[N+]=NCc1ccccc1C[C@]1(C(=O)N2CCOCC2)N=C(c2ccc(OCCCO)cc2)O[C@H]1c1ccccc1N=[N+]=[N-]` returned a composite z-score of 0.53.

In turn, `C=CCNC(=O)[C@H]1[C@@H]2C(=O)O[C@@H](c3ccccc3)[C@@H](c3ccccc3)N2[C@@H](c2ccccc2OCCO)[C@]12C(=O)Nc1ccc(C#CC3=CCCCC3)cc12` yielded a composite z-score of 0.0836.

Compound `C=CCN1C(=O)[C@@]2(O[C@@H](CCO)[C@H]([Si](C)(C)c3ccc(OC)cc3)[C@H]2C)c2cc(NC(=O)c3ccc(OC)cc3)ccc21` returned a composite z-score of 0.187.

In turn, `C=CCNC(=O)[C@H]1[C@@H]2C(=O)O[C@@H](c3ccccc3)[C@@H](c3ccccc3)N2[C@@H](c2ccc(OCCO)cc2)[C@]12C(=O)N(C(=O)OCCOC)c1ccccc12` came in with a composite z-score of 0.381.

In turn, `O=C1OCCC/C=C\[C@H]2OC34C=CCN(Cn5nnc6ccccc65)C(=O)[C@H]3N(CCCCCCO)C(=O)[C@@H]4C12` (some centres undefined) gave a composite z-score of 0.652.

As to `COCCCNC(=O)C1N=C(c2ccc(OCCCO)cc2)N(c2ccccc2)O1` (centres undefined), the composite z-score was found to be 0.778.

As to `COc1ccc(CCNC(=O)[C@@H]2c3ccccc3C(=O)N(C3Cc4ccccc4C3)[C@H]2c2ccc(CO)cc2)cc1`, the composite z-score is 0.705.

The compound `COC(=O)[C@@]1(Cc2ccc(OC)cc2)[C@H]2c3cc(C(=O)N4CCCC4)n(Cc4ccc(OC)c(OC)c4)c3C[C@H]2CN1C(=O)c1ccccc1` showed a composite z-score of 0.592.

The compound `COc1ccc([Si](C)(C)[C@H]2[C@H](CCO)O[C@@]3(C(=O)N(C)c4c(Br)cc(C)cc43)[C@@H]2C)cc1` displayed a composite z-score of 0.473.

`CCOC(=O)[C@H]1C/C=C/C[C@H](C(=O)OCC)C(=O)O[C@H]2[C@@H](OC)O[C@H](CO)[C@@H](OC(=O)Nc3cccc(F)c3)[C@@H]2OC1=O`: the composite z-score was found to be 0.66.
